This is one part of the list. The source made the active and inactive calls.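 Rule for the calls: active = mean activation above a set limit carried over from the earlier primary screen (cut at about 22% in these data); inactive = the rest.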
Target: Caspase-3 (Homo sapiens) (UniProt P42574)
Test: procaspase-3 activation, retest of hits – biochemical, absorbance, PC-3 D3A mutant, triplicate, confirmation (AID 488954)
Settings: recombinant PC-3 D3A, Ac-DEVD-pNA absorbance 405 nm; at 8.5 µM; stronger effect = higher value; 100% is higher-enzyme control

Chain of Caspase-3 (Homo sapiens) (P42574 whole entry D9A/D28A/D175A): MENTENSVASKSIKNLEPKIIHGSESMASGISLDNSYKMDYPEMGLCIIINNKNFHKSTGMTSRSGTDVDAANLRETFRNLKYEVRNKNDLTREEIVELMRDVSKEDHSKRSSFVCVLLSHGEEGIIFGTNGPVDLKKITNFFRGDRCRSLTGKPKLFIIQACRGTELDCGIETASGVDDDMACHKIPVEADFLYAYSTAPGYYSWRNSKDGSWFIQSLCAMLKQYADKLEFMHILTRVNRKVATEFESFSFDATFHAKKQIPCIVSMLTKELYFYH

activation, inactive:
O=C(CCNS(=O)(=O)c1ccccc1C(F)(F)F)NCc1ccc2c(c1)OCO2 5.75%, CCOc1ccc2nc(NCCNS(=O)(=O)c3ccccc3)c(C#N)cc2c1 -14.1%, CN1CCN(CCCNC(=O)c2ccc(/C=C3\Oc4ccccc4N(Cc4ccc(Cl)cc4)C3=O)cc2)CC1 -14.8%, COC(=O)c1cnc(Nc2cc(C)ccc2OC)c2ccccc12 -14.1%, Cc1nn(C)cc1CNC(=O)Nc1ccc(Cl)cc1 3.2%, COC(=O)Cc1cc(=O)oc2c(C)c(O)ccc12 -12.9%, Oc1ccccc1C1=NN(c2ccccc2)C(c2ccccc2)C1 (stereo unspecified) -13.4%, COc1ccc(CCNC(=O)COC(=O)c2ccc[nH]c2=O)cc1 5.06%, COc1ccc(-c2sc3ccc(OC)cc3c2C#Cc2ccccn2)cc1 14.4%, COc1ccc2nc(Nc3nc4ccc(NC(C)=O)cc4s3)sc2c1 -1.02%, COc1ccccc1NS(=O)(=O)c1ccc(C(=O)N2CCN(c3ccccc3O)CC2)cc1 5.8%
